Compounds without any hit were thinned out: in the full panel of roughly 83,000, 20% have a hit.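 Testing used 96-well plates and a 48-hour single-concentration exposure. Example: -40 means 40% of the starting cells died.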 Values without a mark were called inactive. Active and inactive are the calls of the source. How the source made its calls: active means growth percent below 10; inactive means the rest.

Some test systems named below: NCI-H23 lung; NCI-H322M lung; HOP-62 NSCLC; NCI-H460 lung; HOP-92 NSCLC; NCI-H522 lung; A549/ATCC NSCLC; 786-0 renal; COLO 205 colon.
Common to all, as to test: NCI-60 one-dose screen, 48 h (100 = growth as untreated, 0 = no growth, -100 = all killed)
What all share (settings): 10 µM unless noted

As to `O=C1/C(=C/c2ccccn2)NC(=S)N1c1ccccc1Cl`, the growth with NCI-H23 lung is 56.4%; with NCI-H322M lung, 66.7%; with HOP-62 NSCLC, 38.9%; in the test on NCI-H460 lung, 31.2%; with HOP-92 NSCLC, 102%; in the test with NCI-H522 lung, 58.1%. In addition, the growth was 51% with A549/ATCC NSCLC, 31.8% in the test on 786-0 renal and 66.4% in the test on COLO 205 colon.

For the compound `Cc1ccc(-c2csc(N(C(=O)N3CCN(c4cc5c(cc4F)c(=O)c(C(=O)O)cn5C4CC4)CC3)c3ccccc3)n2)cc1`, the growth is -0.349% (active) in the test with NCI-H23 lung; 4.96% (active) in the test with NCI-H322M lung; 4.78% (active) in the test with HOP-62 NSCLC; 5.91% (active) in the test on NCI-H460 lung; -18% (active) in the test on HOP-92 NSCLC; -0.464% (active) with NCI-H522 lung. For the same compound, the growth in the test with A549/ATCC NSCLC is 13.7%; in the test on 786-0 renal, 4.6% (active); in the test with COLO 205 colon, 8.13% (active).

As to `CC1=C2[C@@H](CC1)[C@]1(C)O[C@@](c3ccccc3)(C[C@H]1OC(=O)CO)[C@H]2OC(=O)/C=C/c1ccccc1`, the growth was 99.3% in the test with NCI-H23 lung; 101% in the test with NCI-H322M lung; 100% in the test with HOP-62 NSCLC; 85.2% with NCI-H460 lung; 96.2% in the test on HOP-92 NSCLC; 72.3% in the test with NCI-H522 lung. For the same compound, the growth is 74.4% in the test with A549/ATCC NSCLC, 68.7% with 786-0 renal and 110% in the test on COLO 205 colon.

In the case of `Cc1ccc2nc(/C(C#N)=C(/CCCO)NC(Cc3ccccc3)C(=O)OCc3ccccc3)[nH]c(=O)c2c1` (configuration not stated), the growth in the test on NCI-H23 lung is 43%; with NCI-H322M lung it was 94.4%; with HOP-62 NSCLC, 88.2%; in the test with NCI-H460 lung, 110%; in the test with HOP-92 NSCLC, 108%; in the test with NCI-H522 lung, 112%. Also, the figures for the growth with A549/ATCC NSCLC, in the test with 786-0 renal and in the test with COLO 205 colon were 114%, 93.9% and 87.8%, respectively.

`CC1CCN(C(=S)SCC(=O)NC(=O)c2ccccc2)CC1`: the growth was 102% in the test with NCI-H23 lung; 105% in the test on NCI-H322M lung; 96.7% in the test with HOP-62 NSCLC; 110% in the test on NCI-H460 lung; 107% with HOP-92 NSCLC; 83.3% in the test with NCI-H522 lung. Besides, the growth is 105% in the test with A549/ATCC NSCLC, 103% in the test with 786-0 renal and 104% in the test with COLO 205 colon.

Take `CC1(C)NCCC[C@]2(C)[C@H]3CC[C@H]4[C@H]5[C@H](C(=O)/C=C/c6cccnc6)CCC[C@]5(CO)CC[C@@]4(C)[C@]3(C)CC[C@@H]12`: the growth with NCI-H23 lung is 77.6%; in the test with NCI-H322M lung it was 85.5%; in the test with HOP-62 NSCLC it was 97.3%; with NCI-H460 lung, 10.9%; in the test on HOP-92 NSCLC it was 48.1%; in the test with NCI-H522 lung, 88%. For the same compound, the growth in the test with A549/ATCC NSCLC was 67%; with 786-0 renal, 83.8%; in the test on COLO 205 colon, -72.9% (active).

`O=C(N/N=C\c1cccc([N+](=O)[O-])c1)N/N=C/c1cccc([N+](=O)[O-])c1`: the growth in the test on NCI-H23 lung was 101%; in the test with NCI-H322M lung, 104%; in the test with HOP-62 NSCLC it was 92.9%; in the test with NCI-H460 lung, 107%; in the test on HOP-92 NSCLC, 105%; in the test with NCI-H522 lung, 98.9%. Further, the growth is 100% in the test with A549/ATCC NSCLC, 111% in the test with 786-0 renal and 119% in the test on COLO 205 colon.

Turning to `O=c1ccc(=O)n(-c2nc(-c3ccc([N+](=O)[O-])cc3)cs2)[nH]1`, the growth in the test with NCI-H23 lung is 90.7%; in the test on NCI-H322M lung, 104%; in the test on HOP-62 NSCLC it was 107%; with NCI-H460 lung, 102%; with HOP-92 NSCLC it was 103%; in the test with NCI-H522 lung, 95.8%. For the same compound, the growth was 88.9% with A549/ATCC NSCLC, 81.3% in the test on 786-0 renal and 105% in the test on COLO 205 colon.

Turning to `CCCCCN(CCCCC)CC(O)c1cc(C)c2ccc3cc(C(C)C)ccc3c2c1` (configuration not stated), the growth with NCI-H23 lung is -52.1% (active); in the test with NCI-H322M lung it was 76.7%; in the test with HOP-62 NSCLC, 20%; in the test with NCI-H460 lung, 6.03% (active); in the test on HOP-92 NSCLC, -43.6% (active); in the test with NCI-H522 lung it was -62.4% (active). For the same compound, the growth in the test on A549/ATCC NSCLC was 3.86% (active); in the test with 786-0 renal it was -80.5% (active); in the test on COLO 205 colon, -14.9% (active).

`C=C1C(=O)O[C@H]2[C@H]1CC/C(COC(=O)/C=C/C(=O)OC/C1=C/CC[C@@]3(C)O[C@H]3[C@H]3OC(=O)C(=C)[C@@H]3CC1)=C\CC[C@@]1(C)O[C@@H]21`: the growth in the test on NCI-H23 lung is 94.1%; in the test on NCI-H322M lung, 101%; with HOP-62 NSCLC, 96.6%; in the test with NCI-H460 lung it was 100%; with HOP-92 NSCLC, 19%; in the test on NCI-H522 lung, -32% (active). Also, the growth was 88.6% in the test with A549/ATCC NSCLC, 5.31% (active) in the test on 786-0 renal and 11.3% in the test with COLO 205 colon.

As to `NC(=O)c1c(NC(=O)c2cccc(C(F)(F)F)c2)sc2c1CCC(=O)C2`, the growth is -2.9% (active) with NCI-H23 lung; 61.6% with NCI-H322M lung; 28.2% with HOP-62 NSCLC; 5.67% (active) in the test on NCI-H460 lung; -45.1% (active) with HOP-92 NSCLC; -37.6% (active) in the test with NCI-H522 lung. For the same compound, the growth in the test on A549/ATCC NSCLC is 17%; in the test on 786-0 renal, 17.8%; in the test with COLO 205 colon, -51.2% (active).

On to `CCNC(=O)Oc1ccc(/C(=C(/C)Cc2ccc(OC)cc2)c2ccc(OCCN3CCCCC3)cc2)cc1`, for which the growth in the test with NCI-H23 lung is 87.7%; with NCI-H322M lung, 89.2%; with HOP-62 NSCLC, 91.5%; with NCI-H460 lung it was 35.7%; with HOP-92 NSCLC, 44.4%; in the test with NCI-H522 lung, 72.8%. The growth was 72.6% in the test on 786-0 renal and 20.9% in the test on COLO 205 colon.

Turning to `Cc1cccc2c1C[C@@]1(C2=O)C(c2ccc(C(C)(C)C)cc2)=NOS1=O` (some centres not stated), the growth in the test with NCI-H23 lung is 83.2%; with NCI-H322M lung, 92.2%; with NCI-H460 lung it was 92.2%; in the test on NCI-H522 lung, 90.8%; in the test on A549/ATCC NSCLC, 90.3%; in the test on 786-0 renal, 99.7%. Also, in the test with COLO 205 colon, the growth is 105%.

Turning to `COc1cc(/C=C/C(=O)/C=C(O)/C=C/c2ccc(OC(=O)C34CC5CC(CC(C5)C3)C4)c(OC)c2)ccc1OC(=O)C12CC3CC(CC(C3)C1)C2`, the growth was 103% with NCI-H23 lung; 99.1% in the test with HOP-62 NSCLC; 108% in the test with NCI-H460 lung; 110% with HOP-92 NSCLC; 94.8% in the test with NCI-H522 lung; 103% in the test with A549/ATCC NSCLC. Moreover, the growth with 786-0 renal is 105%; in the test on COLO 205 colon, 112%.

With `CN1CCN(C(=O)[C@@]2(C)CC[C@]3(C)CC[C@]4(C)C(=CC[C@@H]5[C@@]6(C)CCC(=O)NC(C)(C)[C@@H]6CC[C@]54C)[C@@H]3C2)CC1`, the growth with NCI-H23 lung is 61.8%; in the test with NCI-H322M lung, 70.7%; with HOP-62 NSCLC, 62.8%; in the test with NCI-H460 lung, 31.8%; with HOP-92 NSCLC it was 15.9%; with NCI-H522 lung it was 74.8%. Moreover, the growth was 51.9% in the test on A549/ATCC NSCLC, 47.9% in the test on 786-0 renal and 7.65% (active) in the test on COLO 205 colon.

As for `CC/C=C\CCC/C=C1/C(=O)C=C[C@@H]1C/C=C\CCCC(=O)OC`, the growth is 34.9% in the test on NCI-H23 lung; 101% with NCI-H322M lung; 42.3% in the test with HOP-62 NSCLC; 52.4% with NCI-H460 lung; 83.4% with HOP-92 NSCLC; 11.7% in the test with NCI-H522 lung. The growth in the test with A549/ATCC NSCLC is 79%; in the test with 786-0 renal, 69.3%; in the test on COLO 205 colon, 49.7%.

Consider `CC1(C)N=C(N)N=C(N)N1c1cccc(CCc2ccccc2)c1`, for which the growth in the test with NCI-H23 lung was 21.7%; in the test on NCI-H322M lung, 45.8%; with HOP-62 NSCLC, 45%; in the test with NCI-H460 lung it was 16.1%; in the test on HOP-92 NSCLC it was 63.2%; in the test on NCI-H522 lung, 21.4%. Besides, the growth is 24.8% in the test on A549/ATCC NSCLC, 30.8% in the test with 786-0 renal and 29.5% with COLO 205 colon.

Turning to `Cc1ccc(N2C(=O)CCC2=O)cc1`, the growth is 101% in the test with NCI-H23 lung; 104% in the test with NCI-H322M lung; 99.2% in the test with HOP-62 NSCLC; 99.7% in the test with NCI-H460 lung; 96.3% in the test on HOP-92 NSCLC; 74.2% with NCI-H522 lung. Besides, the figures for the growth in the test with A549/ATCC NSCLC, in the test with 786-0 renal and in the test with COLO 205 colon were 102%, 97.4% and 107%, respectively.

`COC(=O)CCC/C=C\C[C@H]1C=CC(=O)/C1=C/C[C@@H](O)C/C=C\CC(F)(F)F`: the growth was -15.2% (active) in the test on NCI-H23 lung; 46.9% with NCI-H322M lung; -12.4% (active) in the test with HOP-62 NSCLC; -47.2% (active) with NCI-H460 lung; -18.8% (active) in the test with HOP-92 NSCLC; -56.6% (active) in the test with NCI-H522 lung. Further, the growth in the test with A549/ATCC NSCLC was -3.51% (active); in the test with 786-0 renal, -39.5% (active); with COLO 205 colon, -36.2% (active).

Source of the values: PubChem BioAssay (NCI).
